DRD3 antagonist: antagonists of human D3 dopamine receptor; P35462; D3R cells, DiscoveRx beta-arrestin luminescence, antagonist mode; hits give low values; max response, negative = inhibition, %; hit rate 2.5% among 360,000; AID 652054; in the data active = max response below about -50%; inconclusive = no clear call, values can overlap the other calls
Target sequence (P35462 whole entry, looked up): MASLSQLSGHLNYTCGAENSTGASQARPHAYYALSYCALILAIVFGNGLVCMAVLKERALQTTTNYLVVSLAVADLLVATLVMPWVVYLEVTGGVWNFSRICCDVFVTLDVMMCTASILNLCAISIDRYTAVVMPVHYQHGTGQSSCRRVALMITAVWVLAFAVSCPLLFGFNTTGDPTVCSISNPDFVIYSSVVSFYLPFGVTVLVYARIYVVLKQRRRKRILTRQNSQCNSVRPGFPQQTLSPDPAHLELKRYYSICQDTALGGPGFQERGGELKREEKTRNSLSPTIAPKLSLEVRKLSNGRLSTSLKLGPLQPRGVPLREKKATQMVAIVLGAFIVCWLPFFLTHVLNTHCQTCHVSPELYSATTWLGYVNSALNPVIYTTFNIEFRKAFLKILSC
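Cells expressing the human receptor were seeded at 1500 cells/well, incubated overnight at 37 degrees C in 5% CO2, then exposed to library compounds with dopamine controls for 90 minutes at 37 degrees C before luminescent detection.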
D3 ag: D3 dopamine receptor (human) agonism; P35462; D3R DiscoveRx beta-arrestin cells, luminescence, 90 min; max activation, %; hit rate 0.58% among 410,000; AID 652048; in the data active = max activation above about 30%
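Cells at 1500/well, incubated overnight, then treated with pinned compounds (dopamine as control) for 90 min at 37 degrees C. DiscoveRx reagent added for 30 - 60 minutes at room temperature; luminescence read.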
ATXN viability: reduces viability in counter-screen for ATXN expression inhibitors. AID 651635. hit rate 0.49% among 400,000. Potency, µM (highest dose often 56.7 µM), most hits filed as cytotoxic. S2 cells (HEK-293 line with an ATXN2-luciferase reporter) viability, CellTiter-Fluor protease fluorescence, 24 h; also: nearly all actives have a fitted effect of over 40% in size
IL1B secr inh: blocks inflammasome-driven IL-1 beta release. activity change, % at 57.5 µM. THP-1 LPS/ATP IL-1B secretion, AlphaLISA, 16 h; hits give low values. hit rate 4.7% among 360,000; in the data active = activity change below about -50%; inconclusive = mostly about -30% to -49%
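Secreted IL-1B measured by AlphaLISA bead assay after 16 h compound exposure of THP-1 cells; compounds (final up to 57.5 uM) added 1 h before LPS (250 ng/mL) and ATP (1.25 mM) stimulation; lower signal means less secretion.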
a7 integrin act: activators of alpha7 integrin expression for muscular dystrophy; hit rate 0.064% among 350,000; Potency, µM (series often up to 38.3 µM), usual class: activators; alpha7betagal myoblasts, beta-gal FDG fluorescence, 48 h; AID 624291; also: nearly all actives have a fitted effect of over 60% in size
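alpha7betagal+/- myoblasts (passage 13, 250/well) treated 48 h at 37C with compounds at 1:260 dilution of DMSO stock. Lysed, then beta-galactosidase activity read as FDG fluorescence (ex 480/em 540) after 30 min, with pre-read for autofluorescence.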
ATXN2 expr inh: ATXN2 expression inhibition; HEK-293 ATXN2-luciferase reporter, luminescence, 24 h; Potency, µM (highest dose often 57 µM), hits mostly inhibitors; hit rate 0.72% among 360,000; AID 1745845; also: nearly all actives have a fitted effect of over 55% in size
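ATXN2-luciferase reporter cells (luciferase flanked by upstream and downstream ATXN2 gene portions) were treated 24 h at 37 °C with compounds at up to 57 uM. SteadyGlo luminescence gave expression; GF-AFC fluorescence gave viability.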
A number is an active result; n = inactive; u = inconclusive; x = no result given; [ ] = dose if it differs, or a comment. In the library only some 7% were active in any assay of this set; here they are far more common. Unless noted, calls follow the shape of the dose curve; as a rule, active = well fitted curve in the direction sought with a large enough effect; inconclusive = small, poorly fitted or top-dose-only effect, or another doubt; inactive = no such curve, though single readings can be large; an effect the other way counts as inactive or inconclusive.

SMILES | DRD3 antagonist | D3 ag | ATXN viability | IL1B secr inh | a7 integrin act | ATXN2 expr inh
CN(CCNC(=O)c1ccc(/C=N/O)nc1)Cc1ccccc1 | -76 | n | n | n | n | n
C=CC(=O)Nc1cccc(Oc2ncnc3[nH]cc(-c4cnc5ccccc5c4)c23)c1 | n | n | u | n | n | n
OC(CSc1ccccc1)CN1CCN(c2cccc(Cl)c2)CC1 (centres undefined) | -85 | n | n | n | n | n
CC(=O)N1c2ccccc2C(C)=CC1(C)C | n | n | n | n | n | x
O=C(NC(c1ccc(F)cc1)c1ccc2ccccc2n1)C1CCN(Cc2cccc(C(F)(F)F)c2)CC1 (centres undefined) | -81 | n | u | -89 | x | u
C=CCn1c(SCc2c(C)noc2C)nc2sc(C)c(C)c2c1=O | n | 35.2 | n | n | n | n
O=C(O)c1ccc2c(c1)nc(Nc1cccc(Cl)c1)c1ccncc12 | x | x | x | x | x | 9.7µM
COc1ccc(C(CNC(=O)c2cccc(S(=O)(=O)N3CCCc4ccccc43)c2)N(C)C)cc1 (centres undefined) | u | n | n | -53.7 | n | n
c1ccc(CNc2nc(-c3ccccc3)nc3ccccc23)cc1 | n | n | n | -89 | n | n
COc1ccc(S(=O)(=O)N/N=c2\oc3c(OC)cccc3cc2S(=O)(=O)c2ccc(C)cc2)cc1OC | n | n | n | -54 | n | n[11.3 µM]
O=C(CCC(=O)OCc1ccc([N+](=O)[O-])cc1)Nc1ccccc1Cl | n | n | n | n | n | n[11.3 µM]
Cc1ccc(OCC(=O)N2CCC3(CC2)CC(=O)c2ccccc2O3)cc1 | n | n | n | n | n | n
Oc1ccc(N=Nc2ccccc2)o1 | u | n | u | -90 | n | n
COCCNC(=O)/C(C#N)=C/C=C/c1ccccc1[N+](=O)[O-] | n | n | u | -107 | n | u
C/C(=N\NS(=O)(=O)c1ccc(C)cc1)c1ccc(C)s1 | n | n | x | n | n | x
Cc1cc(NC(=O)CS(=O)(=O)c2cn(Cc3cccc(Cl)c3)c3ccccc23)no1 | n | n | u | n | x | n
COC(=O)C1=C(C(C)=O)C(c2ccc(C)cc2)n2nnnc2N1 (centres undefined) | u | n | n | n | n | n
CCCCCCCC(=O)Nc1ccc(C(=O)N/N=C/c2cccc([N+](=O)[O-])c2)cc1 | n | n | 7.94µM | n | n | u
Cc1ccccc1NC(=O)Cc1nc(COC(=O)c2ccc(S(C)(=O)=O)c([N+](=O)[O-])c2)cs1 | -73 | n | u | -102 | n | x
CC1CCCN(S(=O)(=O)c2ccc(NC(=O)CN3CCN(C)CC3)cc2)C1 (centres undefined) | n | n | n | n | n | n
O=C(CNC(=O)c1ccccc1Br)N/N=C\c1cc([N+](=O)[O-])cc(Br)c1O | -76 | n | n | n | n | n
COc1ccccc1CNc1nc(NCc2cccc(OC)c2OC)c2sccc2n1 | n | n | u | -90.0 | x | 31.6µM
NC12CC3CC(C1)CC(CC(=O)O)(C3)C2 | n | n | n | n | n | n[11.3 µM]
Cc1ccc(CN2CCN(CC(=O)N=Nc3c(O)[nH]c4ccccc34)CC2)cc1 | -90 | n | n | n | n | n
COc1ccc(-c2nnc(SCC(=O)NCc3ccc(C)cc3)nc2-c2ccc(OC)c(OC)c2)cc1OC | x | n | x | x | x | x
SMILES | DRD3 antagonist | D3 ag | ATXN viability | IL1B secr inh | a7 integrin act | ATXN2 expr inh
CCCCn1c(N)c(N(CC(C)C)C(=O)CSCc2c(C)noc2C)c(=O)[nH]c1=O | n | n | n | n | n | n
O=C(Nc1ccc(Cl)cn1)c1cccnc1 | -51 | n | n | n | n | n
Cc1nn(CCS(=O)(=O)c2ccc(Cl)cc2)c(C)c1Br | n | n | n | n | n | n
O=C(N/N=C/c1ccc(OCc2ccccc2)cc1)c1cc[n+](Cc2ccccc2)cc1 | -59.3 | n | n | n | n | n
CCN(CC)S(=O)(=O)c1cccc(-c2nnc(SCc3nnc(-c4ccccc4)o3)n2C)c1 | -50.5 | n | u | n | n | n
CC(C)CN(C(=O)CN(C)S(=O)(=O)c1ccc(Cl)cc1)C1CCS(=O)(=O)C1 (centres undefined) | n | n | n | n | n | n
CC(C)n1c(N2CCN(S(=O)(=O)c3cccc([N+](=O)[O-])c3)CC2)nc2ccccc21 | n | n | n | -72.3 | n | n

High-throughput results: PubChem, National Center for Advancing Translational Sciences (NCATS)
